Shown are actives, neighbours in structure and some others; about 15% of the full set was active somewhere.
VP16 counter = Gal4-VP16 reporter inhibition counter-screen; Drosophila S2 Gal4-VP16 UAS-luciferase, luminescence, 20 h; AID 2546; Potency, µM (titrated, usually from 53.6 µM), without a hit: top-dose activity, negative = inhibition, usual class: inhibitors; 3.5% of 310,000 active;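 also: Gal4-VP16 expression switched on by copper sulfate through the metallothionein promoter; nearly all actives have a fitted effect of over 50% in size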
TDP1 cell noCPT = qHTS for Inhibitors of human tyrosyl-DNA phosphodiesterase 1 (TDP1): qHTS in cells in absence of CPT; DT40 Tdp1-/- hTDP1 cells, no CPT, ATP luminescence, 48 h; Potency, µM (top dose mostly 46.2 µM), without a hit: at the top dose activity change, negative = growth inhibition, actives largely listed as inhibitors; 15% of 420,000 active; AID 686978, 2013; also: nearly all actives have a fitted effect of over 55% in size
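Luminescent ATP content (CellTiter-Glo) served as the growth readout. Knockout chicken DT40 cells expressing human TDP1 were exposed to compounds without camptothecin for a minimum 48 hr at 37 °C.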
RORgamma inh = ROR gamma (mouse) transcription inhibition. P51450. Drosophila S2 Gal4-RORgamma UAS-luciferase reporter, 20 h. Potency, µM (highest dose often 53.6 µM), for inactives: at the top dose activity change, negative = inhibition, usual class: inhibitors. 5.4% of 310,000 active; also: nearly all actives have a fitted effect of over 60% in size
Target sequence (P51450 whole entry, looked up, the tested form may be a part): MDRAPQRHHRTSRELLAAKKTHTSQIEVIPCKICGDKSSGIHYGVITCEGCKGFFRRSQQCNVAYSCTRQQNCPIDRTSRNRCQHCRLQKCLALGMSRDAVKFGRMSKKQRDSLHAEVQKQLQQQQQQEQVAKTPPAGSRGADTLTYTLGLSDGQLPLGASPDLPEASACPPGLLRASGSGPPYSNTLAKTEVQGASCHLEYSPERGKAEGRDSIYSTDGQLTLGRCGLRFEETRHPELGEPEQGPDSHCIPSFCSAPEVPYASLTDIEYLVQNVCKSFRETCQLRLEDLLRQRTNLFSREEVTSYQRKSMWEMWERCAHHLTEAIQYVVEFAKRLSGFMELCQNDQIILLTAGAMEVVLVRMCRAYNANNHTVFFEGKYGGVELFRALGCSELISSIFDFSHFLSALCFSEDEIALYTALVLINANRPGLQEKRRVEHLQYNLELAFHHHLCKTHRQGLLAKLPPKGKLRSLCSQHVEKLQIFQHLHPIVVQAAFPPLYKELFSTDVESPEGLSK
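Drosophila S2 cells stably expressing Gal4-DBD/mouse RORγ fusion under metallothionein promoter plus UAS-luciferase; compound 1 h, then 700 uM CuSO4 induction for 20 h at ambient temperature; inhibition read as reduced luminescence.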
ELG1 DNA repair = blocks ELG1-dependent DNA repair in HEK293T cells; HEK293T ELG1-luciferase reporter, luminescence, 16 h; DNA damage induced by 5-fluorouridine; Potency, µM (titrated, usually from 46.1 µM), inactives show at the top dose activity change, negative = inhibition, most hits filed as inhibitors; 2.3% of 330,000 active; also: nearly all actives have a fitted effect of over 55% in size
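Reporter activity after DNA damage by 5-fluorouridine is monitored. Compound-treated cells incubate 16 hr at 37 °C, then ONE-Glo is added for 30 min before luminescence reading.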
DT40 TDP1 CPT = growth inhibition of DT40 Tdp1-/-;hTDP1 cells with camptothecin (screen for TDP1 inhibitors); 12% of 420,000 active; Potency, µM (doses to about 46.2 µM), without a hit: at the highest dose activity change, negative = growth inhibition, actives largely listed as inhibitors; chicken DT40 Tdp1-/-;hTDP1 cells + 20 nM CPT, ATP luminescence, 48 h; also: nearly all actives have a fitted effect of over 55% in size
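Chicken DT40 Tdp1-/- cells complemented with human TDP1, 400 cells/well, exposed to compounds plus 20 nM camptothecin for at least 48 h at 37 C; viability read as ATP content by CellTiter-Glo luminescence.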
12-LOX inh = blocks human arachidonate 12S-lipoxygenase | P18054 | purified 12hLO, xylenol orange hydroperoxide absorbance | Potency, µM (titrated, usually from 108 µM), inactives show at the top dose activity change, negative = inhibition, usual class: inhibitors | 1.1% of 580,000 active
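Purified human 12hLO (150 nM final) in 25 mM Hepes, 0.01% Triton X-100, pH 7.0 was preincubated 15 min at room temperature with compound. Then 40 uM arachidonic acid was added, 30 min. Hydroperoxide was read by Fe-XO absorbance ratio 573/405 nm.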
Numbers without * were called inactive; [ ] = another dose, or the depositor's remark. Calls follow the shape of the dose curve; as a rule, active = well fitted curve in the direction sought with a large enough effect; inconclusive = small, poorly fitted or top-dose-only effect, or another doubt; inactive = no such curve, though single readings can be large; an effect the other way counts as inactive or inconclusive. % is scaled to controls: 0 for no effect and ±100 for the full control effect; potency is read from the fitted curve at half-maximal effect.

Screening Cc1nnc(NC(=O)CSc2nc3c(c(=O)n(C)c(=O)n3C)n2C(C)C)s1 returned VP16 counter 4%, TDP1 cell noCPT -20%, RORgamma inh 6%, ELG1 DNA repair -7%, DT40 TDP1 CPT -1% and 12-LOX inh inconclusive.
Cc1ccccc1CSc1nc2c(=O)[nH]cnc2n1-c1ccccc1 was read as 12-LOX inh -4%.
`CC(NC(=O)CSc1ccccc1F)c1nc2ccccc2[nH]1` (centres undefined) gave 12-LOX inh -25%.
`Nc1c(-c2n[nH]c(=S)n2-c2ccc(Cl)cc2Cl)cnn1-c1ccccc1` gave VP16 counter -19%, TDP1 cell noCPT -14%, RORgamma inh 2.8µM*, ELG1 DNA repair 32%, DT40 TDP1 CPT 1% and 12-LOX inh 164%.
Screening COC(=O)C1=C(N)OC2=C(C(=O)CCC2)C1c1ccc(Cl)cc1Cl (centres undefined) returned 12-LOX inh -12%.
For COc1ccc(CNC(=O)CCNS(=O)(=O)c2cc(Br)cnc2N)cc1 the results were VP16 counter -12%, TDP1 cell noCPT 13µM*, RORgamma inh -27%, ELG1 DNA repair inconclusive and DT40 TDP1 CPT 21µM*.
`CCN1CCN(CCCNC(=O)c2cc3c(=O)n(CC)c4ccccc4c3s2)CC1` gave TDP1 cell noCPT inconclusive, DT40 TDP1 CPT inconclusive and 12-LOX inh -12%.
Screening COc1cc(C(=O)NC2CCCCCCC2)cc(OC)c1OC returned TDP1 cell noCPT inconclusive, DT40 TDP1 CPT 21% and 12-LOX inh 26%.
For CCCCn1c(-c2cccc3ccccc23)nc2cc3[nH]c(=O)c(C(C)C)nc3cc21 the results were VP16 counter -4%, TDP1 cell noCPT 16µM*, RORgamma inh 3%, ELG1 DNA repair -9%, DT40 TDP1 CPT inconclusive and 12-LOX inh 1%.
For O=C(N/N=C/c1ccc(C(F)(F)F)cc1)c1ccc(O)cc1 the results were VP16 counter 4.5µM*, TDP1 cell noCPT inconclusive, RORgamma inh 1.8µM*, ELG1 DNA repair inconclusive, DT40 TDP1 CPT inconclusive and 12-LOX inh -7%.
Screening O=C(NCCc1ccccc1)Nc1cccc(CN2CCOC2=O)c1 returned 12-LOX inh 19%.
COc1ccc(N=Cc2cc3c(cc2O)OC(N)=C(C#N)C3c2ccccc2)cc1 (centres undefined) was read as VP16 counter inconclusive, TDP1 cell noCPT 21µM*, RORgamma inh -12%, ELG1 DNA repair inconclusive, DT40 TDP1 CPT inconclusive and 12-LOX inh -30%.
COc1ccc(-c2cc(-c3nnc(COC(=O)c4ccc(O)cc4)o3)c3ccccc3n2)cc1OC was read as VP16 counter -9%, TDP1 cell noCPT 10µM*, RORgamma inh 26%, ELG1 DNA repair inconclusive, DT40 TDP1 CPT inconclusive and 12-LOX inh 9%.
Screening Cc1nn(-c2ccccc2)c2[nH]c(=O)c(CNc3ccc4c(c3)OCCO4)cc12 returned VP16 counter -1%, TDP1 cell noCPT -21%, RORgamma inh -4%, ELG1 DNA repair 21%, DT40 TDP1 CPT -23% and 12-LOX inh 70%.
For Cc1ccc(-c2nnc(-c3cccc4ccccc34)o2)cc1 the results were TDP1 cell noCPT 21µM*, DT40 TDP1 CPT 16µM* and 12-LOX inh -3%.
Screening COc1ccc2c(c1)Cc1sc(NC(=O)c3cccnc3)nc1-2 returned VP16 counter inconclusive, TDP1 cell noCPT 21µM*, RORgamma inh inconclusive, ELG1 DNA repair -6%, DT40 TDP1 CPT inconclusive and 12-LOX inh -22%.
O=C(CN1CCC(n2nnc3cc(F)ccc32)CC1)N1CCc2ccccc2C1 was read as VP16 counter 18%, TDP1 cell noCPT 15µM*, RORgamma inh 2%, ELG1 DNA repair 21µM*, DT40 TDP1 CPT inconclusive and 12-LOX inh -20%.
Cc1c2cnn(CC(=O)N3CCOCC3)c(=O)c2c(C)n1Cc1ccc(F)cc1 was read as 12-LOX inh 40%.
Screening Cc1ccc2cc(CN(CC3CCCO3)C(=S)Nc3ccccc3)c(=O)[nH]c2c1 (centres undefined) returned VP16 counter -2%, TDP1 cell noCPT 15µM*, RORgamma inh -9%, ELG1 DNA repair inconclusive, DT40 TDP1 CPT inconclusive and 12-LOX inh -9%.
`CCOC(=O)c1cc(-c2ccccc2)sc1NC(=O)c1ccc(OC)cc1` gave VP16 counter -10%, TDP1 cell noCPT inconclusive, RORgamma inh 1%, ELG1 DNA repair 11% and DT40 TDP1 CPT 7.3µM*.
Cc1[nH]nc2c1C(c1ccc(-c3ccc(Cl)cc3)o1)C(C#N)=C(N)O2 (centres undefined) was read as VP16 counter inconclusive, TDP1 cell noCPT inconclusive, RORgamma inh inconclusive, ELG1 DNA repair inconclusive, DT40 TDP1 CPT 13µM* and 12-LOX inh inconclusive.
For COc1ccc(-c2cccc(NS(=O)(=O)c3cc(C(F)(F)F)ccc3Cl)c2)nn1 the results were TDP1 cell noCPT inconclusive, DT40 TDP1 CPT -30% and 12-LOX inh inconclusive.
`COc1ccc(NC(=O)c2cc([N+](=O)[O-])ccc2O)cc1` gave VP16 counter 2.8µM*, TDP1 cell noCPT 5.8µM*, RORgamma inh 2.2µM*, ELG1 DNA repair inconclusive, DT40 TDP1 CPT 8.2µM* and 12-LOX inh -6%.
Screening C=CCN1CCN(c2ccc(C(F)(F)F)cn2)CC1 returned 12-LOX inh 42%.
CC(=O)N1c2ccccc2Oc2cc3ccccc3cc21 was read as VP16 counter 16%, TDP1 cell noCPT -7%, RORgamma inh inconclusive, ELG1 DNA repair inconclusive, DT40 TDP1 CPT 7% and 12-LOX inh inconclusive.
COc1ccc(CNC(=O)c2ccc(Cn3nc(C)c([N+](=O)[O-])c3C)o2)cc1 was read as VP16 counter 5µM*, TDP1 cell noCPT 23µM*, RORgamma inh 5.6µM*, ELG1 DNA repair inconclusive, DT40 TDP1 CPT inconclusive and 12-LOX inh -4%.
O=C(NCc1c[nH]c2ncccc12)c1ccccc1 was read as 12-LOX inh 2%[176 µM].
O=C(N/N=C\c1cccc([N+](=O)[O-])c1O)C1COc2ccccc2O1 (centres undefined) was read as VP16 counter 2µM*, TDP1 cell noCPT 5.2µM*, RORgamma inh 1.8µM*, ELG1 DNA repair 8%, DT40 TDP1 CPT 5.2µM* and 12-LOX inh -11%.
`Cc1cc(C)n2nc(N(Cc3ccc(C#N)cc3)S(=O)(=O)c3ccc(Cl)cc3)nc2n1` gave 12-LOX inh -4%.
`CC(=O)Nc1ccc(S(=O)(=O)NCc2cccnc2)cc1` gave VP16 counter 1%, TDP1 cell noCPT inconclusive, RORgamma inh 15%, ELG1 DNA repair inconclusive, DT40 TDP1 CPT 3.3µM* and 12-LOX inh -11%.

From PubChem BioAssay
